Assay results reported in PMC5540273 (PLoS ONE, 2017).

How the values were obtained:
Details in all cases: concentration: 1 μM, replicates: in singlicate; n = 1
[1] = tested on: T1, PCTK2
T1 construct: gene CDK17

[2] = tested on: T2, PCTK3
T2 construct: gene CDK18

[3] = tested on: PDGFRA
[4] = tested on: PDGFRB
[5] = tested on: PDPK1
[6] = tested on: PFTAIRE2
[7] = tested on: T3, PFTK1
T3 construct: gene CDK14

[8] = tested on: PHKG1
[9] = tested on: PHKG2
[10] = tested on: PIK3C2B
[11] = tested on: PIK3C2G
[12] = tested on: PIK3CA
[13] = tested on: PIK3CB
[14] = tested on: PIK3CD
[15] = tested on: PIK3CG
[16] = tested on: T4, PIK4CB
T4 construct: gene PI4KB

[17] = tested on: PIKFYVE
[18] = tested on: PIM1
[19] = tested on: PIM2
[20] = tested on: PIM3
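Further: KINOMEscan kinase panel screen.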

Row | Structure (SMILES) | %Inh [1] | %Inh [2] | %Inh [3] | %Inh [4] | %Inh [5] | %Inh [6] | %Inh [7] | %Inh [8] | %Inh [9] | %Inh [10] | %Inh [11] | %Inh [12] | %Inh [13] | %Inh [14] | %Inh [15] | %Inh [16] | %Inh [17] | %Inh [18] | %Inh [19] | %Inh [20]
1 | Cc1ccc(C)c(NC(=O)NC2CCN(c3ccnc(Nc4ccc(F)cc4)n3)C2)c1 (stereo not shown) [GSK1379720] | 0% | 10% | 0% | 4% | 0% | 4% | 0% | 0% | 0% | 0% | 0% | 0% | 0% | 8% | 0% | 0% | 0% | 15% | 0% | 0%
2 | Cc1cccc(NC(=O)Nc2ccc(Oc3ncnc4ccn(C)c34)cc2)c1 | 0% | 0% | 99.7% | 100% | 0% | 0% | 0% | 0% | 0% | 0% | 0% | 0% | 0% | 0% | 0% | 0% | 40% | 0% | 0% | 0%
3 | O=C(Nc1cccc(-c2nn3ncccc3c2-c2ccnc(Nc3ccccc3)n2)c1)c1c(F)cccc1F [GSK198271] | 0% | 17% | 65% | 100% | 0% | 23% | 0% | 0% | 0% | 0% | 0% | 0% | 0% | 0% | 0% | 6% | 0% | 16% | 0% | 5%
4 | COc1cccc(NC(=O)NC2CCN(c3ccnc(Nc4cc(OC)c(OC)c(OC)c4)n3)C2)c1 (stereo not shown) [GSK1379763] | 25% | 21% | 28% | 83% | 0% | 9% | 5% | 0% | 0% | 0% | 0% | 0% | 0% | 51% | 8% | 78% | 0% | 0% | 0% | 0%
5 | Cc1ccc(C(=O)N2CC[C@@H](O)C2)cc1-n1c(C)cc(OCc2ccc(F)cc2F)c(Br)c1=O | 0% | 7% | 4% | 77% | 30% | 2% | 12% | 0% | 0% | 0% | 0% | 0% | 0% | 0% | 0% | 0% | 28% | 0% | 7% | 1%
6 | CC(C)(C)c1ccc2nccc(Nc3cccc(O)c3)c2c1 [GW856795] | 0% | 0% | 81% | 1% | 96.3% | 0% | 0% | 0% | 9% | 38% | 25% | 0% | 0% | 3% | 33% | 0% | 42% | 7% | 0% | 0%
7 | COc1cc(Nc2nccc(N3CCC(NC(=O)c4cc5ccccc5s4)C3)n2)cc(OC)c1OC (stereo not shown) [GSK1379760] | 9% | 20% | 0% | 44% | 50% | 7% | 0% | 12% | 0% | 0% | 0% | 0% | 0% | 14% | 0% | 0% | 6% | 16% | 0% | 3%
8 | CSc1cccc2c(-c3ccncn3)c(-c3ccc(F)cc3)nn12 [GW514786] | 0% | 14% | 0% | 7% | 0% | 20% | 28% | 12% | 0% | 0% | 0% | 0% | 0% | 0% | 0% | 0% | 19% | 0% | 0% | 15%
9 | Cl.NC(=O)c1cccc(Nc2nccc(Nc3ccc(Oc4c(Cl)cccc4Cl)c(Cl)c3)n2)c1 [GW659009] | 0% | 0% | 0% | 36% | 0% | 15% | 0% | 0% | 0% | 0% | 0% | 0% | 0% | 4% | 0% | 0% | 0% | 13% | 0% | 4%
10 | CCS(=O)(=O)c1ccc(OC)c(Nc2nccc(-c3c(-c4cccc(NC(=O)c5c(F)cccc5F)c4)nn4ncccc34)n2)c1 [GSK326180] | 0% | 18% | 0% | 40% | 0% | 27% | 17% | 1% | 0% | 0% | 0% | 0% | 0% | 0% | 3% | 7% | 0% | 0% | 0% | 0%
11 | CN1CCN(Cc2cccc(-c3ccc4c(Nc5ccc(Oc6ccccc6)cc5)ccnc4c3)c2)CC1 [GW578342] | 69% | 20% | 94.3% | 98.9% | 0% | 14% | 23% | 1% | 0% | 0% | 0% | 0% | 0% | 30% | 1% | 0% | 16% | 0% | 0% | 0%
12 | COC(=O)Nc1nc2ccc(Oc3ccc(NC(=O)Nc4cc(C(F)(F)F)ccc4F)cc3)cc2n1C.Cl [GW692089] | 0% | 12% | 78% | 100% | 0% | 6% | 4% | 0% | 0% | 0% | 4% | 0% | 0% | 0% | 0% | 0% | 6% | 0% | 24% | 0%
13 | Cc1ccc(S(=O)(=O)Nc2ccc(Nc3nccc(Nc4cccc5[nH]ncc45)n3)cc2)cc1 [GSK581271] | 0% | 12% | 0% | 73% | 0% | 12% | 10% | 0% | 0% | 0% | 0% | 0% | 0% | 0% | 5% | 77% | 0% | 11% | 0% | 0%
14 | NCCCC(NC(=O)c1cc(Br)c(-c2ccnc3[nH]ccc23)s1)c1ccccc1.O=C(O)C(F)(F)F.O=C(O)C(F)(F)F (stereo not shown) [GSK1287544] | 0% | 0% | 0% | 28% | 14% | 25% | 0% | 0% | 0% | 0% | 0% | 0% | 100% | 0% | 0% | 0% | 0% | 59% | 93% | 22%
15 | c1ccc(-c2n[nH]cc2Nc2ccnc3ccccc23)nc1 [GW694077] | 0% | 9% | 20% | 65% | 0% | 16% | 18% | 0% | 30% | 29% | 15% | 0% | 0% | 0% | 14% | 95.7% | 0% | 81% | 7% | 79%
16 | Oc1cc(Nc2ccnc3cc(I)ccc23)ccc1F [GW552771] | 0% | 15% | 19% | 49% | 0% | 0% | 0% | 0% | 0% | 0% | 0% | 0% | 0% | 19% | 0% | 20% | 13% | 8% | 0% | 0%
17 | Cl.c1ccc(-c2ccc3c(Nc4ccc5[nH]ccc5c4)ccnc3c2)nc1 [GW440138] | 6% | 28% | 99.2% | 99.9% | 0% | 0% | 14% | 0% | 0% | 0% | 0% | 0% | 37% | 2% | 0% | 0% | 16% | 0% | 0% | 0%
